Laboratory results published in PubChem BioAssay (Tox21).
Results filed as inconclusive are left out. Where a call stands in place of a potency, no number is given. Active and inactive are the calls of the source. Unless noted, calls follow the shape of the dose curve; as a rule, active = well fitted curve in the direction sought with a large enough effect in the repeat runs; inconclusive = weak or mixed curves; inactive = no such curve, though single readings can be large; an effect the other way counts as inactive or inconclusive.

Assays:
[1] = target: Peroxisome proliferator-activated receptor gamma (Homo sapiens) (UniProt P37231); assay: qHTS assay to identify small molecule agonists of the peroxisome proliferator-activated receptor gamma (PPARg) signaling pathway (AID 743094; active = well fitted activation curve with a large enough effect in the signal ratio in the repeat runs, not every such curve was filed as active; the % refers to the signal ratio)
Peroxisome proliferator-activated receptor gamma (Homo sapiens), sequence (P37231 whole entry, looked up): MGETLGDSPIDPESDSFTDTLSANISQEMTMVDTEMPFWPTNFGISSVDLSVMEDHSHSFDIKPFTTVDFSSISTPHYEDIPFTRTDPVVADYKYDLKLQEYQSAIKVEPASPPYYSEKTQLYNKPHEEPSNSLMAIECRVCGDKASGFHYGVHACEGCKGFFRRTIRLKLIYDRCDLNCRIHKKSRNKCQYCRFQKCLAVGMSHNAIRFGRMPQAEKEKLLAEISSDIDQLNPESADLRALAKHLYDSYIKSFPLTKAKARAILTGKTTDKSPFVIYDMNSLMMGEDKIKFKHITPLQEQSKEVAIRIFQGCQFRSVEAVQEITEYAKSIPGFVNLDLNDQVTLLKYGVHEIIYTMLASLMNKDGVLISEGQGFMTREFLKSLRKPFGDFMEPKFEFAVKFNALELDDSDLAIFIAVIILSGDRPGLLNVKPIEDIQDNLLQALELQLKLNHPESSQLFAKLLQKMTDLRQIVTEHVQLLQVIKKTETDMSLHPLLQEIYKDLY
Summary of the method: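 Cell-based bla reporter, HEK293H background, PPARg-driven UAS. Pre-incubation 5 h, 37C, 5% CO2. Compound 17 h, 37C. Substrate 1 h RT; fluorescence.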

[2] = qHTS assay to identify small molecule antagonists of the peroxisome proliferator-activated receptor gamma (PPARg) signaling pathway - cell viability counter screen (AID 743194); conditions: Potency: co-treated with 50 nM rosiglitazone; also: nearly all actives have a fitted effect of over 55% in size
Summary of the method: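 Viability was measured as CellTiter-Glo luminescence in GeneBLAzer PPARg UAS-bla HEK293H cells. These cells had been exposed 17 h at 37 C to compounds together with rosiglitazone at 50 nM final, with the beta-lactamase readout taken in the same wells.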

[3] = qHTS assay for small molecule agonists of the antioxidant response element (ARE) signaling pathway - cell viability counter screen (AID 743203; calls by dose curve; also: nearly all actives have a fitted effect of over 55% in size)
Summary of the method: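 Measured in the same wells as the beta-lactamase ARE reporter, this read-out is CellTiter-Glo luminescence from HepG2 ARE-bla cells given compounds for 16 hrs.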

[4] = qHTS assay for small molecule activators of the heat shock response signaling pathway - cell viability counter screen (AID 743209); also: nearly all actives have a fitted effect of over 50% in size
Summary of the method: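 Same-well multiplex: after 2.5 h room-temperature incubation with LiveBLAzer B/G substrate and fluorescence reading, CellTiter-Glo reagent was added to HSE-bla HeLa cells that had received compound for 5 h at 37 C; luminescence read after 30 min.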

[5] = qHTS assay for small molecule activators of the heat shock response signaling pathway (AID 743210; active = well fitted activation curve with a large enough effect in the signal ratio in the repeat runs, with a control signal flat, not every such curve was filed as active; the % refers to the signal ratio; also: series mostly up to about 63 µM)
Summary of the method: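 Compound exposure lasted 5 h at 37 C in HeLa cells carrying a heat-shock-element-driven beta-lactamase reporter. Read-out: fluorescence intensity after 2.5 h room-temperature loading with LiveBLAzer B/G FRET substrate.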

[6] = qHTS assay to identify small molecule agonists of the peroxisome proliferator-activated receptor delta (PPARd) signaling pathway - cell viability counter screen (AID 743211); also: nearly all actives have a fitted effect of over 55% in size; also: potency is read from the fitted curve at half-maximal effect
Summary of the method: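 Following 5 h plating at 37 C and 5% CO2, PPARd UAS-bla HEK293H cells took up test compounds for 17 h. Viability was quantified by luminescence 30 min after CellTiter-Glo addition at room temperature.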

[7] = qHTS assay to identify small molecule antagonists of the peroxisome proliferator-activated receptor delta (PPARd) signaling pathway - cell viability counter screen (AID 743213); also: nearly all actives have a fitted effect of over 50% in size
Summary of the method: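 Viability counter-screen, qHTS format: PPARd-bla HEK293H, L165041 300 nM final, 17 h compound exposure at 37 C, CellTiter-Glo luminescence after 30 min RT.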

[8] = target: Bile acid receptor (Homo sapiens) (UniProt Q96RI1); assay: qHTS assay to identify small molecule antagonists of the farnesoid-X-receptor (FXR) signaling pathway (AID 743217; active = well fitted inhibition curve with a large enough effect in the signal ratio in the repeat runs, not every such curve was filed as active; the % refers to the signal ratio)
Bile acid receptor (Homo sapiens), sequence (Q96RI1 whole entry, looked up): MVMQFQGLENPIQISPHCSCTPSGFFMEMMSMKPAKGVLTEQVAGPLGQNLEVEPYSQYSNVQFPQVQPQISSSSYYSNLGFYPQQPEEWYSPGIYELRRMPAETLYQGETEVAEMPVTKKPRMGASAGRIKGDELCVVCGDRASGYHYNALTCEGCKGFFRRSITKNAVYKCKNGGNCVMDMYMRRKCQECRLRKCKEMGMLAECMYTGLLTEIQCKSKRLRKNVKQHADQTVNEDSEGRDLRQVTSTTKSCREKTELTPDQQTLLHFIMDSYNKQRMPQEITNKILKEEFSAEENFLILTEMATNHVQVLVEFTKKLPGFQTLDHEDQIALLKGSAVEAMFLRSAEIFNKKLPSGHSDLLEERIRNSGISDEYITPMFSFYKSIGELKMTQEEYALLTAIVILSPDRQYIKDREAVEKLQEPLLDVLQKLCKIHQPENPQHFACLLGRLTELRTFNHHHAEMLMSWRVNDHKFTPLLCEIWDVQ
Summary of the method: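 FRET fluorescence after 2 h room-temperature LiveBLAzer loading gives the readout. Prior step: FXR-bla HEK 293T cells, seeded and incubated 5 h, received test compounds plus 50 uM final CDCA for 16 h at 37 °C.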

[9] = qHTS assay to identify small molecule agonists of the farnesoid-X-receptor (FXR) signaling pathway - cell viability counter screen (AID 743218); also: nearly all actives have a fitted effect of over 45% in size; also: potency is read from the fitted curve at half-maximal effect
Summary of the method: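 Readout: CellTiter-Glo luminescence, 30 min RT, multiplexed after the FXR-bla FRET reading. HEK 293T FXR-UAS-bla cells received compound 5 h post-plating and were incubated 16 h at 37 C.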

[10] = target: Bile acid receptor (Homo sapiens) (UniProt Q96RI1); assay: qHTS assay to identify small molecule agonists of the farnesoid-X-receptor (FXR) signaling pathway (AID 743220; active = well fitted activation curve with a large enough effect in the signal ratio in the repeat runs, not every such curve was filed as active; the % refers to the signal ratio)
Summary of the method: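 FXR-UAS-bla HEK 293T cells carrying a UAS-driven beta-lactamase reporter were plated for 5 h at 37C/5% CO2, then exposed to DMSO-dissolved Tox21 10K compounds for 16 h at 37C. A LiveBLAzer B/G FRET substrate was loaded for 2 h at room temperature before fluorescence reading.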

[11] = qHTS assay to identify small molecule antagonists of the farnesoid-X-receptor (FXR) signaling pathway - cell viability counter screen (AID 743221; active = well fitted cell-killing curve with a large enough effect in the repeat runs, not every such curve was filed as active; also: nearly all actives have a fitted effect of over 50% in size)
Summary of the method: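 Compound effects on cell number were measured as CellTiter-Glo luminescence in HEK 293T cells expressing FXR-UAS-bla, after 16 h at 37 C with 50 uM CDCA (final).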

[12] = qHTS assay to identify small molecule agonists of the vitamin D receptor (VDR) signaling pathway - cell viability counter screen (AID 743224); also: series mostly up to about 63 µM; nearly all actives have a fitted effect of over 50% in size
Summary of the method: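 In parallel with the bla FRET readout, cytotoxicity toward VDR-bla cells after 16 h compound exposure was assessed by CellTiter-Glo, with luminescence recorded after a 30 min room-temperature incubation.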

[13] = target: Peroxisome proliferator-activated receptor gamma (Homo sapiens) (UniProt P37231); assay: qHTS assay to identify small molecule antagonists of the peroxisome proliferator-activated receptor gamma (PPARg) signaling pathway (AID 743191; calls by dose curve; also: series mostly up to about 63 µM; nearly all actives have a fitted effect of over 30% in size)
Summary of the method: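 Beta-lactamase reporter under UAS control in HEK293H PPARg-bla cells; compound treatment 17 h at 37C. Read-out: fluorescence intensity after 1 h room-temperature incubation with LiveBLAzer B/G FRET substrate.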

[14] = qHTS assay for small molecule agonists of the antioxidant response element (ARE) signaling pathway (AID 743202; active = well fitted activation curve with a large enough effect in the signal ratio in the repeat runs, not every such curve was filed as active; the % refers to the signal ratio)
Summary of the method: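 After 16 hours of compound treatment at 37 C, HepG2 cells with a stably integrated ARE-driven beta-lactamase reporter were loaded 2 hours at room temperature with LiveBLAzer B/G FRET substrate and fluorescence intensity measured.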

[15] = target: Peroxisome proliferator-activated receptor delta (Homo sapiens) (UniProt Q03181); assay: qHTS assay to identify small molecule agonists of the peroxisome proliferator-activated receptor delta (PPARd) signaling pathway (AID 743212; calls by dose curve;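 also: HEK293H cells with PPARd UAS beta-lactamase reporter GeneBLAzer system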)
Peroxisome proliferator-activated receptor delta (Homo sapiens), sequence (Q03181 whole entry, looked up): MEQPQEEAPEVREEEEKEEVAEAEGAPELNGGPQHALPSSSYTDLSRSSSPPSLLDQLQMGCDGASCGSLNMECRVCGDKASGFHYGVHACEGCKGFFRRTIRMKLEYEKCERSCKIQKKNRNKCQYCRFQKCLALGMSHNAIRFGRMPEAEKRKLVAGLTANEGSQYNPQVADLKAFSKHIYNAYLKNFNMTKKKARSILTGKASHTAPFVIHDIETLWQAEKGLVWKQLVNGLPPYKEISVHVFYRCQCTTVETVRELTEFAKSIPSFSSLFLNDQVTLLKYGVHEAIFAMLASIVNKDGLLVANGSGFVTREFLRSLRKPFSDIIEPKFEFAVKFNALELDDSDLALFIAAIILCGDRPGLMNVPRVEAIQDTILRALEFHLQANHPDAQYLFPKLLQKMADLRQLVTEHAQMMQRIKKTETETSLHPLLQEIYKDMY
Summary of the method: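 Beta-lactamase reporter readout: a ratiometric FRET signal from the LiveBLAzer substrate after 2 h at room temperature. Compound exposure at 37 °C in PPARδ-bla HEK293H cells driven by an upstream activator sequence.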

[16] = target: Peroxisome proliferator-activated receptor delta (Homo sapiens) (UniProt Q03181); assay: qHTS assay to identify small molecule antagonists of the peroxisome proliferator-activated receptor delta (PPARd) signaling pathway (AID 743215; active = well fitted inhibition curve with a large enough effect in the signal ratio in the repeat runs, not every such curve was filed as active; the % refers to the signal ratio;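 also: cells stimulated with agonist L165041 at 300 nM final during compound exposure; series mostly up to about 62 µM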)
Summary of the method: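 Fluorescence from cleaved LiveBLAzer B/G FRET substrate (2 h, room temperature) reports PPARd-driven beta-lactamase in HEK293H UAS-bla cells. Cells had been treated 17 h at 37 C with compound plus 300 nM final L165041.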

[17] = target: Vitamin D3 receptor (Homo sapiens) (UniProt P11473); assay: qHTS assay to identify small molecule agonists of the vitamin D receptor (VDR) signaling pathway (AID 743222; calls by dose curve)
Vitamin D3 receptor (Homo sapiens), sequence (P11473 whole entry, looked up): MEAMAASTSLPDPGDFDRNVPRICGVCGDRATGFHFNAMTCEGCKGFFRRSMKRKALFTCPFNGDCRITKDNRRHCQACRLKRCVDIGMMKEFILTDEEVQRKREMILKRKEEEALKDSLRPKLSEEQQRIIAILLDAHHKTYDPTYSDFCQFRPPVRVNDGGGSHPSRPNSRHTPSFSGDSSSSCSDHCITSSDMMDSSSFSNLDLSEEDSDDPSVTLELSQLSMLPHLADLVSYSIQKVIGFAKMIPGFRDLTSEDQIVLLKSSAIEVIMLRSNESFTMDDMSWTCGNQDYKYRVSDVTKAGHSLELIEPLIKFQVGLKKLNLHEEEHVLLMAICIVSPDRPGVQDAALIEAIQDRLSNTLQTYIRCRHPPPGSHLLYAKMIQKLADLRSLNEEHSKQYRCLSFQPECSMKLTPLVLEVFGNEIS
Summary of the method: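 Following 4 h attachment at 37C, VDR-bla cells (2,000 per well) received DMSO-dissolved compounds or controls. After 16 h incubation, LiveBLAzer B/G FRET substrate was added and fluorescence read 2 h later at room temperature.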

[18] = target: Aryl hydrocarbon receptor (Homo sapiens) (UniProt P35869); assay: qHTS assay to identify small molecule that activate the aryl hydrocarbon receptor (AhR) signaling pathway (AID 743085);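 also: HG2L7.5c1 human HepG2 liver cells with stably integrated DRE-driven firefly reporter; series mostly up to about 70 µM; nearly all actives have a fitted effect of over 15% in size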
Aryl hydrocarbon receptor (Homo sapiens), sequence (P35869 whole entry, looked up): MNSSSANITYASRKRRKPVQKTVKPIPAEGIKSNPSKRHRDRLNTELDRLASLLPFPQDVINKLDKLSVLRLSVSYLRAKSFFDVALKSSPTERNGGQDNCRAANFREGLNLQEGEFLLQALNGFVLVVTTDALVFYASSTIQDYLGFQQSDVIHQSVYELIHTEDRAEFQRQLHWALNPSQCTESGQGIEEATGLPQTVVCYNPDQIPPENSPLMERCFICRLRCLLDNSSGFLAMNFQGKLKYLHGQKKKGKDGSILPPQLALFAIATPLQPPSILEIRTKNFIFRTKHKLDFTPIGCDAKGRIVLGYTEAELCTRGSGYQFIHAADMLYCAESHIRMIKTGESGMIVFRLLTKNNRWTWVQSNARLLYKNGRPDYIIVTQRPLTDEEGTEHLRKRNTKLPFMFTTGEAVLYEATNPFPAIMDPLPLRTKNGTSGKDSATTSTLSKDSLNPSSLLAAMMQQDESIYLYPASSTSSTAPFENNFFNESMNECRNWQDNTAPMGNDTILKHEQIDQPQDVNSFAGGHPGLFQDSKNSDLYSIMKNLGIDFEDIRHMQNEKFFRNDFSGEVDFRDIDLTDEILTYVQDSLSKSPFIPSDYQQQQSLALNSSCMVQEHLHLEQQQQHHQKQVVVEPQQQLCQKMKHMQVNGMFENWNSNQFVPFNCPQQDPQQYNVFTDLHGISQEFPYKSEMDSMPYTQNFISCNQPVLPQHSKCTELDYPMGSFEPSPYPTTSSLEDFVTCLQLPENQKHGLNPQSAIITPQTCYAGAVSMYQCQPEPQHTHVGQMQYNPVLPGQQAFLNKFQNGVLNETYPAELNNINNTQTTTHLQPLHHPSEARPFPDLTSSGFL
Summary of the method: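 Measured in HG2L7.5c1 cells: CellTiter-Fluor signal (30 min incubation, 37C) for viability, then luciferase luminescence (30 min, room temperature). Compound contact time was 24 h at 37C, following a 5 h pre-incubation.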

With `C[C@@H]1C[C@@H]([C@H](O)CC2CC(=O)NC(=O)C2)C(=O)[C@@H](C)C1` as the compound, how does the Potency [1] read?
The Potency was “inactive”.

And the Potency [2]?
Its Potency is “inactive”.

And the Potency [3]?
Its Potency is “inactive”.

What about the Potency [4] of the same compound?
The Potency was “inactive”.

And the Potency [5]?
Its Potency is “inactive”.

What about the Potency [6] of the same compound?
The Potency was “inactive”.

And the Potency [7]?
The Potency was “inactive”.

What about the Potency [8] of the same compound?
The Potency was “inactive”.

What about the Potency [9] of the same compound?
Its Potency is “inactive”.

What about the outcome [10] of the same compound?
Its outcome is “inactive”.

What about the Potency [11] of the same compound?
The Potency was “inactive”.

What about the Potency [12] of the same compound?
The Potency was “inactive”.

Which results are given for `CCC(=O)O[C@@H]1C=C2CCC3C(CCC4(C)C3CC[C@@H]4OC(=O)CC)C2CC1` (stereo not given in full)?
Potency [13]: inactive; Potency [2]: inactive; Potency [14]: inactive; Potency [3]: inactive; Potency [4]: inactive; Potency [5]: inactive; Potency [6]: inactive; outcome [15]: inactive; Potency [7]: inactive; Potency [16]: inactive; Potency [9]: inactive; Potency [11]: inactive; outcome [17]: inactive; Potency [12]: inactive

With `COc1cc(C[C@@H](C)N)c(OC)cc1Br` as the compound, how does the Potency [18] read?
The Potency was “inactive”.

What about the Potency [13] of the same compound?
The Potency was “inactive”.

And the Potency [2]?
Its Potency is “inactive”.

And the Potency [3]?
The Potency was “inactive”.

And the Potency [4]?
Its Potency is “inactive”.

What about the Potency [5] of the same compound?
Its Potency is “inactive”.

What about the Potency [6] of the same compound?
The Potency was 62.8 µM (active).

And the Potency [9]?
Its Potency is 31.5 µM (active).

What about the Potency [12] of the same compound?
The Potency was “inactive”.
